LmPK inhibitor: inhibitors of Leishmania mexicana pyruvate kinase; hit rate 0.37% among 290,000; Q27686; purified LmPK, Kinase-Glo ATP luminescence, 1 h; Potency, µM (titrated, usually from 57.5 µM), most hits filed as inhibitors
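Pyruvate kinase activity monitored as ATP production (luciferase luminescence). Conditions: 0.1 nM enzyme, 0.5 mM PEP, 0.1 mM ADP, 1 h, RT; normalized against uninhibited and no-enzyme wells.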
TbPYK inhibitor: T. brucei pyruvate kinase inhibition | TbPYK enzyme, Kinase-Glo Plus ATP luminescence, 45 min | hit rate 0.12% among 410,000 | Q57TT1 | Potency, µM (series often up to 76.8 µM), hits mostly inhibitors; note: nearly all actives have a fitted effect of over 50% in size
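Activity of T. brucei pyruvate kinase was followed by Kinase-Glo Plus luminescence after the enzyme reacted 45 min at room temperature with 130 uM ADP (final) and substrate. Test compounds were added before ADP at multiple concentrations.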
Giardia FBPA inh: Giardia lamblia aldolase inhibition. AID 2451. hit rate 0.71% among 290,000. purified Giardia FBPA. Potency, µM (highest dose often 59.6 µM), actives largely listed as inhibitors. A8B2U2; note: nearly all actives have a fitted effect of over 55% in size
Target sequence (A8B2U2 whole entry, looked up): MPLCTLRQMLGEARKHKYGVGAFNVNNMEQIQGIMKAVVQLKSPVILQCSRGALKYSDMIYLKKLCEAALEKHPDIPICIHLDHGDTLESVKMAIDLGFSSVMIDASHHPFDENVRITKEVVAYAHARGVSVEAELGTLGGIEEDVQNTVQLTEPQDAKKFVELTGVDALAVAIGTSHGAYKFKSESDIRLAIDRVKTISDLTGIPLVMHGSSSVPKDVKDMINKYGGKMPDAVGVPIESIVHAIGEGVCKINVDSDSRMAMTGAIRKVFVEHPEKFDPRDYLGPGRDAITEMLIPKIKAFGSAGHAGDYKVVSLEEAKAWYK
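40 nM FBPA preincubated 10 min at RT with compound (up to 57.5 uM final), then substrate plus GAPDH/TPI/NAD/arsenate coupling and diaphorase/resazurin added. Fluorescence read after 20 min at RT, 525/598 nm.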
RE007 growth inh: less growth of the S. pombe RE007 Vpr strain; S. pombe RE007 Vpr strain, BacTiter-Glo ATP luminescence, 24 h; Potency, µM (highest dose often 92.2 µM), actives largely listed as inhibitors; AID 651644; hit rate 0.21% among 360,000; active = well fitted falling curve with a large enough effect; inconclusive = small, poorly fitted or top-dose-only effect; inactive = no such curve, though single readings can be large or run the other way; note: nearly all actives have a fitted effect of over 50% in size
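Fission yeast RE007 carrying one integrated HIV-1 vpr copy, seeded at OD 0.01 in PMG+AL medium with 23 nL pinned compound. Grown 24 h at 30 degrees; viability read by BacTiter-Glo luminescence after 5 min.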
Shiga inhibitor: inhibitors of Shiga toxin in Vero cells; inhibition, % at 38.7 µM; hit rate 9.2% among 290,000; Vero cells, Shiga toxin protein synthesis inhibition reporter; in the data active = inhibition mostly above about 28%, no sharp cut-off; inactive = mostly below about 43%
Cycloheximide cs: counter-screen for Shiga toxin inhibitors: cycloheximide protein synthesis inhibition; AID 2314; max response, %; hit rate 12% among 300,000; cell reporter, cycloheximide protein synthesis inhibition counterscreen; in the data active = max response mostly above about 13%, no sharp cut-off; inactive = mostly below about 14%; note: read at 38.3 µM for the half of the compounds with a filed dose
Each line names hits and unclear results; the compound was inactive in the other large screens; ! = not active in a repeat. Shown is part of a subset that was picked to be rich in hits. Unless noted, calls come from the whole dose curve; as a rule, active = well fitted curve in the direction sought with a large enough effect; inconclusive = small, poorly fitted or top-dose-only effect, or another doubt; inactive = no such curve, though single readings can be large; an effect the other way counts as inactive or inconclusive.

O=C(c1cc(COc2ccc(F)cc2Cl)on1)N1CCN(C2CCCC2)CC1	none
Cc1cc(/C=C(\C#N)C(=O)NCc2cccs2)c(C)n1-c1ccc([N+](=O)[O-])cc1	none
CCOC(=O)Cc1ccc(NC(=O)n2ncc3cc(Cl)ccc32)cc1	none (no result: LmPK inhibitor, Giardia FBPA inh, RE007 growth inh, Shiga inhibitor, Cycloheximide cs)
CCn1ncc(Br)c1C(=O)Nc1sc2c(c1C(N)=O)CCC2	none
Cc1cccc(NC(=O)/C=C/c2ccc(Cl)cc2)n1	Shiga inhibitor 65, Cycloheximide cs 35
Cc1cc(Cl)ccc1-n1c(-c2cccnc2)n[nH]c1=S	LmPK inhibitor 8.9µM, TbPYK inhibitor 14µM
COc1cc(/C=N/n2cnnc2)ccc1OCc1ccccc1	Cycloheximide cs 22 (no result: Giardia FBPA inh)
COc1ccc(CNCc2c(C(=O)O)c(C)n(Cc3ccccc3C)c2C)c(OC)c1	none (no result: LmPK inhibitor, Giardia FBPA inh, RE007 growth inh, Shiga inhibitor, Cycloheximide cs)
CC1(c2cnc(Nc3ccccc3)s2)CCC(=O)O1 (configuration not stated)	Shiga inhibitor 64, Cycloheximide cs 34
Cc1cc(C)cc(-n2ccn(Cc3ccccc3C)c(=O)c2=O)c1	none (no result: LmPK inhibitor, Giardia FBPA inh, RE007 growth inh, Shiga inhibitor, Cycloheximide cs)
Cc1cccc(NC(=O)C2CCCN(S(=O)(=O)c3ccc4c(c3)oc(=O)n4C)C2)c1C (configuration not stated)	none (no result: LmPK inhibitor, Giardia FBPA inh, RE007 growth inh, Shiga inhibitor, Cycloheximide cs)
CC1(c2ccc3ccccc3c2)CCC(=O)O1 (configuration not stated)	none (no result: LmPK inhibitor, Giardia FBPA inh, Shiga inhibitor, Cycloheximide cs)
C/C(=N\NC(=O)c1cccs1)c1ccc2ccccc2c1	Shiga inhibitor 41, Cycloheximide cs 37
CN(Cc1ccc(Cl)c(Cl)c1)C(=O)C1CSC2(C)CCC(=O)N12 (configuration not stated)	none (no result: LmPK inhibitor, Giardia FBPA inh, Shiga inhibitor, Cycloheximide cs)
C[C@@H]1[C@H](C)CC[C@@]2(C(=O)O)CC[C@]3(C)C(=CC[C@H]4[C@@]5(C)CC[C@@H](O)C(C)(C)[C@@H]5CC[C@@]43C)[C@@H]12	none (no result: LmPK inhibitor, TbPYK inhibitor, RE007 growth inh, Shiga inhibitor, Cycloheximide cs)
Cc1cc(N)c(-n2cc3c(=O)n(C)c(=O)n(C)c3c2)cc1C	LmPK inhibitor inconclusive, Cycloheximide cs 40
N#Cc1ccc(CN2CCN(C(=O)Cn3nc(C(N)=O)c4ccccc4c3=O)CC2)cc1	none
COc1ccc2cc(C3NC(=O)c4ccccc4N3)c(Cl)nc2c1 (configuration not stated)	none
O=C(CI)Nc1cccc2cccnc12	none (no result: LmPK inhibitor, TbPYK inhibitor, Giardia FBPA inh, RE007 growth inh)
O=c1[nH]nc(Cc2ccccc2)c2ccccc12	none
O=C(c1cc2cc(Cl)ccc2[nH]1)N1CCN(c2ccc(F)cc2)CC1	none
CC(C)(C)c1ccc(SCCc2ccccn2)cc1	Shiga inhibitor 89, Cycloheximide cs 40
CN1CCN(Cn2cc(/C=C/C(=O)c3ccccc3)c3ccccc32)CC1	RE007 growth inh inconclusive, Shiga inhibitor 61, Cycloheximide cs 33
CS(=O)(=O)NN1C(=O)c2ccccc2NC1c1ccccc1F (configuration not stated)	none
CCN(CC)c1ccc2nc3ccccc3[n+](CC)c2c1	LmPK inhibitor inconclusive, TbPYK inhibitor inconclusive, RE007 growth inh 2.8µM
O=C(Nc1ccc(F)cc1)N1CCN(c2nc3ccccc3s2)CC1	none
O=C(Nc1ccc2c(c1)Cc1ccccc1-2)c1ccncc1	Shiga inhibitor 66, Cycloheximide cs 33
O=C(Nc1cccc(Cl)c1)Nc1ccc(Br)cc1F	Shiga inhibitor 67, Cycloheximide cs 19
Cc1ccc(N(CC(=O)N2CCCCCC2)S(C)(=O)=O)cc1	none (no result: LmPK inhibitor, Giardia FBPA inh, Shiga inhibitor, Cycloheximide cs)
Cc1ccc(N(C(=O)Nc2ccccc2)C2=NCCC2)cc1	Cycloheximide cs 17
Cc1ccc(C)c(NC(=O)CCN2C(=O)c3ccccc3Sc3ncccc32)c1	none (no result: LmPK inhibitor, Giardia FBPA inh, RE007 growth inh, Shiga inhibitor, Cycloheximide cs)
N#CCC(=O)N1CCN(C=O)CC1	none
CC(=O)Nc1ccc(-c2csc(NNC(=O)c3ccccc3)n2)cc1	none
CCOC(=O)N/N=C/c1ccc(N(CC)CC)cc1O	Shiga inhibitor 62.1, Cycloheximide cs 22.5
CC(C)(C)OC(=O)N1CCC[C@H]1C(=O)N/N=C/c1ccc2nccnc2c1	none
CCc1ccccc1NC(=S)N1CCCCCC1	none (no result: Giardia FBPA inh)
CC(C)c1ccc(NC(=O)CN2C(=O)COc3ccc(S(=O)(=O)N4CCCCCC4)cc32)cc1	none (no result: LmPK inhibitor, Giardia FBPA inh, RE007 growth inh, Shiga inhibitor, Cycloheximide cs)
CCOC(=O)C(N)CSC1CC(=O)N(CCc2ccccc2)C1=O (configuration not stated)	Giardia FBPA inh inconclusive
CC(=O)c1sc(NC(=O)c2ccccc2)nc1-c1ccccc1	RE007 growth inh inconclusive, Shiga inhibitor 96, Cycloheximide cs 57
Oc1ccc(N=Nc2ccc3c(c2)OCO3)c2ccccc12	Shiga inhibitor 78, Cycloheximide cs 58 (no result: TbPYK inhibitor, RE007 growth inh)
O=C(CCCl)Nc1cccc2cccnc12	Cycloheximide cs 48 (no result: LmPK inhibitor, TbPYK inhibitor, Giardia FBPA inh, RE007 growth inh)
Cc1ccccc1OCC(O)Cn1nnc2ccccc21 (configuration not stated)	Shiga inhibitor 79, Cycloheximide cs 50
Cc1ccc(OCC(=O)N2CCN(C)CC2)c(Br)c1	Shiga inhibitor 93, Cycloheximide cs 21
O=C(O)c1ccc2oc(SCC(=O)N3CCCCC3)nc2c1	Shiga inhibitor 58, Cycloheximide cs 23
O=C(Nc1ccc(Br)cn1)c1ccc(Br)s1	Shiga inhibitor 108, Cycloheximide cs 62
Cc1ccc(C)c(OCCn2cc(/C=C(\C#N)C(=O)NCc3ccco3)c3ccccc32)c1	none
Cc1ccccc1NC(=O)Cn1nc(-c2ccccc2)nc(Cc2ccccc2)c1=O	none (no result: LmPK inhibitor, Giardia FBPA inh, RE007 growth inh, Shiga inhibitor, Cycloheximide cs)
COc1ccc(-c2nc3c(c4c2C[C@H](c2ccccc2)OC4)CN(C(=O)NCc2ccco2)CC3)c(C)c1	none (no result: TbPYK inhibitor, RE007 growth inh, Shiga inhibitor, Cycloheximide cs)
COc1ccc(S(=O)(=O)N2Cc3ccccc3CC2C(=O)Nc2ccc3c(c2)OCO3)cc1 (configuration not stated)	Cycloheximide cs 47
CCN(Cc1ccccc1)C(=O)CCS(=O)(=O)c1cc2c(cc1Cl)NC(=O)CO2	none
CCOc1ccc(C2C(C(=O)c3cccs3)=C(O)C(=O)N2Cc2cccnc2)cc1OC (configuration not stated)	Shiga inhibitor 60, Cycloheximide cs 34
CC(C)(C)NC(=O)C(=O)NNC(=O)c1cccc(F)c1	Cycloheximide cs 37.7
COc1ccc(-c2nnc(-c3ccccc3)o2)cc1OC	Shiga inhibitor 52.9, Cycloheximide cs 50.6

Source: PubChem
